Measurements: ChEMBL document CHEMBL1961873, “Compounds: GSK PKIS; Assays: Nanosyn kinase panel” (2012)

What was measured:
[1] = molecular target: Protein kinase C gamma type (Homo sapiens) (UniProt P05129); conditions: at 1 µM;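 also: each value is an averaged percent inhibition of the enzyme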
[2] = molecular target: T1, Protein kinase C iota type (Homo sapiens) (UniProt P41743); conditions: at 0.1 µM
T1 sequence (whole entry): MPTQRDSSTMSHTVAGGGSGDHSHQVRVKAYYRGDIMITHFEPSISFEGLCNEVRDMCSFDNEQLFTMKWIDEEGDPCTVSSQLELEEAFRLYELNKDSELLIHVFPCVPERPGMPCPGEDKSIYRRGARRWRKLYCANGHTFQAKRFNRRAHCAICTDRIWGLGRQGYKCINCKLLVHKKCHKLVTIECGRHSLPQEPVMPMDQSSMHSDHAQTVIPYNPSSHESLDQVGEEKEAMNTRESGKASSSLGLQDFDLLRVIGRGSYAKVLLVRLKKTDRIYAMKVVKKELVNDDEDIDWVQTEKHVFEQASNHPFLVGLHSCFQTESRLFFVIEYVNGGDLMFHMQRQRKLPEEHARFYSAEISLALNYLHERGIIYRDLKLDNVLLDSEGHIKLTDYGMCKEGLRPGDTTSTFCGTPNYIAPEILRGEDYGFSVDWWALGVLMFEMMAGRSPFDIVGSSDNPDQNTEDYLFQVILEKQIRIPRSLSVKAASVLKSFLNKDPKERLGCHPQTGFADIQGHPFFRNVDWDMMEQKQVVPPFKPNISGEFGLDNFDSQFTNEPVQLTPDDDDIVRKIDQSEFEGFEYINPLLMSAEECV

[3] = molecular target: T1, Protein kinase C iota type (Homo sapiens); conditions: at 1 µM
[4] = molecular target: Protein kinase C theta type (Homo sapiens) (UniProt Q04759); conditions: at 0.1 µM
[5] = molecular target: Protein kinase C theta type (Homo sapiens) (UniProt Q04759); conditions: at 1 µM
[6] = molecular target: Protein kinase C beta type (Homo sapiens) (UniProt P05771); conditions: at 0.1 µM
[7] = molecular target: Protein kinase C beta type (Homo sapiens) (UniProt P05771); conditions: at 1 µM
[8] = molecular target: T2, Serine/threonine-protein kinase D1 (Homo sapiens) (UniProt Q15139); conditions: at 0.1 µM
T2 sequence (whole entry): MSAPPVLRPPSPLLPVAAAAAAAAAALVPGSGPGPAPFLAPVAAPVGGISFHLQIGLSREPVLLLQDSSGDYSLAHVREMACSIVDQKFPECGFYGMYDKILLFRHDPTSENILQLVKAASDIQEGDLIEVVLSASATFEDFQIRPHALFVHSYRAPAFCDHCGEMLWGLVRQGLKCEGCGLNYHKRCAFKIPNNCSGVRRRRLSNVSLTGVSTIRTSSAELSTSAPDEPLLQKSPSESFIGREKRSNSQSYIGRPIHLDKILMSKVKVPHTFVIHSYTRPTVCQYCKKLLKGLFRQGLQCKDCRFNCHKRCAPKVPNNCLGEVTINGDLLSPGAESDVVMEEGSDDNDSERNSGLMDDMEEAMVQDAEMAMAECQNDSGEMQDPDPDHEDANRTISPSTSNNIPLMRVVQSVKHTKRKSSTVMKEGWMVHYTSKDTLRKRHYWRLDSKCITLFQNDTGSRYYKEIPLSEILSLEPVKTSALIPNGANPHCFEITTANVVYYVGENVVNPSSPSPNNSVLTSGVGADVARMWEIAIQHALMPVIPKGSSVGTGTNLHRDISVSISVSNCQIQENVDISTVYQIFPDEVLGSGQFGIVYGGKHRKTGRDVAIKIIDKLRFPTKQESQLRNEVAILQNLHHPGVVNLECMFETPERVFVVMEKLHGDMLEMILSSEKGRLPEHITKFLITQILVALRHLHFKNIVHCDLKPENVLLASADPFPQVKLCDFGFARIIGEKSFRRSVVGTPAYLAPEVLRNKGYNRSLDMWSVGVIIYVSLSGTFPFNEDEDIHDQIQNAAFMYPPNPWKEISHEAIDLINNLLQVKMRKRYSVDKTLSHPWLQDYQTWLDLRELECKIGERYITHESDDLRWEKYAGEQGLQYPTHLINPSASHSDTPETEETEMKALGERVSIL

[9] = molecular target: T2, Serine/threonine-protein kinase D1 (Homo sapiens); conditions: at 1 µM
[10] = molecular target: T3, Serine/threonine-protein kinase D2 (Homo sapiens) (UniProt Q9BZL6); conditions: at 0.1 µM
T3 sequence (whole entry): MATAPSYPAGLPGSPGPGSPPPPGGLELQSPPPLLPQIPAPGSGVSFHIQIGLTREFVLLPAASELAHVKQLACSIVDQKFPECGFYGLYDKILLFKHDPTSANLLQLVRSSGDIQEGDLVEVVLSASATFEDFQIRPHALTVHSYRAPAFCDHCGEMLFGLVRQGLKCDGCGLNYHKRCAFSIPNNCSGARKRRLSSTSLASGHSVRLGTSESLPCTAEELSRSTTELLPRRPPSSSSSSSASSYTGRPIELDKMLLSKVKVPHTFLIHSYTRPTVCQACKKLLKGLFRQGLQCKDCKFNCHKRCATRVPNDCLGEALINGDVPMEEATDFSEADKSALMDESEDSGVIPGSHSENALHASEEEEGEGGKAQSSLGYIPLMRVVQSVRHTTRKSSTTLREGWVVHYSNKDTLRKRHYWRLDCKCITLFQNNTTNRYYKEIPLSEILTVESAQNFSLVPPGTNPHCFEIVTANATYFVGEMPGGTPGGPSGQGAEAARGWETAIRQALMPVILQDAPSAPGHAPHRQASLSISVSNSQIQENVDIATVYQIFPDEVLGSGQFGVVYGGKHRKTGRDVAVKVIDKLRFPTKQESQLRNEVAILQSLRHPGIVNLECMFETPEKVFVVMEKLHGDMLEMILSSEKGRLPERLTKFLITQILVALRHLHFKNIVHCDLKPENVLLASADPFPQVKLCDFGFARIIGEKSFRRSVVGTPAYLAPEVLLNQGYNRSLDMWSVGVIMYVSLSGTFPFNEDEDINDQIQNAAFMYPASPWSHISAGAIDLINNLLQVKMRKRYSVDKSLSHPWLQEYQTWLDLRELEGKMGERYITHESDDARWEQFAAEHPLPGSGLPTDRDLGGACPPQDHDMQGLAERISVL

[11] = molecular target: T3, Serine/threonine-protein kinase D2 (Homo sapiens); conditions: at 1 µM
[12] = molecular target: T4, Serine/threonine-protein kinase D3 (Homo sapiens) (UniProt O94806); conditions: at 0.1 µM
T4 sequence (whole entry): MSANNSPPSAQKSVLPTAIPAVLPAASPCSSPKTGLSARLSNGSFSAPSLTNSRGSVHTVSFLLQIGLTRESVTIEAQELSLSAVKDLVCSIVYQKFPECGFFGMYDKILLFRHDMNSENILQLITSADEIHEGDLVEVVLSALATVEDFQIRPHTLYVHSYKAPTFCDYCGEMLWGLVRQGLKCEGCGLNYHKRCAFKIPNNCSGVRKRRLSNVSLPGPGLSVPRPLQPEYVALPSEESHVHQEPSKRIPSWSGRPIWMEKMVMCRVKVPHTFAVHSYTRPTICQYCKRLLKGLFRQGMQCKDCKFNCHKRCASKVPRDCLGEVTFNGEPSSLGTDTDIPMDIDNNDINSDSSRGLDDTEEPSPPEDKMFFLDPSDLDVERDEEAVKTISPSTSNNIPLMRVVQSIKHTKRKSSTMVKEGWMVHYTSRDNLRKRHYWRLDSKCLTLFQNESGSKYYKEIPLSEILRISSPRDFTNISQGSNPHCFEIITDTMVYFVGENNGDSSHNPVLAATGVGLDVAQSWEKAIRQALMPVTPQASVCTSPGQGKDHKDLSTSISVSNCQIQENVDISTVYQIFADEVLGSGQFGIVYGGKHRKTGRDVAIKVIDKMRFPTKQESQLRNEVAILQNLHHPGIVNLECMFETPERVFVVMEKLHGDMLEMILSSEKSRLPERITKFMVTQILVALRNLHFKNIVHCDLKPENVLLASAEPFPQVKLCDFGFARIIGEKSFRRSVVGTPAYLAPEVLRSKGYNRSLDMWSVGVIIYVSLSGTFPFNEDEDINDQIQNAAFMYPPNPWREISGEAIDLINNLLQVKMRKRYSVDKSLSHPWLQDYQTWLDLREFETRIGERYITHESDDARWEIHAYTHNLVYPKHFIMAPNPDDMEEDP

[13] = molecular target: T4, Serine/threonine-protein kinase D3 (Homo sapiens); conditions: at 1 µM
[14] = molecular target: T5, cGMP-dependent protein kinase 1 (Homo sapiens) (UniProt Q13976); conditions: at 0.1 µM
T5 sequence (whole entry): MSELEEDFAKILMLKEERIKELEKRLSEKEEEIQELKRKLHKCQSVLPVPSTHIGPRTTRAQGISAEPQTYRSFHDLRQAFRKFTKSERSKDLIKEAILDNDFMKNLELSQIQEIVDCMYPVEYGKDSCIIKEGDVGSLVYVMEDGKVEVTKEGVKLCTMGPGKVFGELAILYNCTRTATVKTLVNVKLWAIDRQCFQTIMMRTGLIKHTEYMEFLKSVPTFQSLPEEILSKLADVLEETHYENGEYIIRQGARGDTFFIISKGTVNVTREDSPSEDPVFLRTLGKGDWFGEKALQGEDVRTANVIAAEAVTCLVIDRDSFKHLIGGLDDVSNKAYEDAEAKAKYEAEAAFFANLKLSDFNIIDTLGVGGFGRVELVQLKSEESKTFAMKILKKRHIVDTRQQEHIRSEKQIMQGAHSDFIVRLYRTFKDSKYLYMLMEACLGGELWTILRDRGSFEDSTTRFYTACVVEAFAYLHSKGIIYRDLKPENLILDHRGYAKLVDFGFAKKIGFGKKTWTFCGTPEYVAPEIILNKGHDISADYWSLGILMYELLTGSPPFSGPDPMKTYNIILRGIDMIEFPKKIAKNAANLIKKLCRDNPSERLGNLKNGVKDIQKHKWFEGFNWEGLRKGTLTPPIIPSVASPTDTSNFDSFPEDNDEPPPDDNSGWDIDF

[15] = molecular target: T5, cGMP-dependent protein kinase 1 (Homo sapiens); conditions: at 1 µM
[16] = molecular target: T6, cGMP-dependent protein kinase 2 (Homo sapiens) (UniProt Q13237); conditions: at 0.1 µM
T6 sequence (whole entry): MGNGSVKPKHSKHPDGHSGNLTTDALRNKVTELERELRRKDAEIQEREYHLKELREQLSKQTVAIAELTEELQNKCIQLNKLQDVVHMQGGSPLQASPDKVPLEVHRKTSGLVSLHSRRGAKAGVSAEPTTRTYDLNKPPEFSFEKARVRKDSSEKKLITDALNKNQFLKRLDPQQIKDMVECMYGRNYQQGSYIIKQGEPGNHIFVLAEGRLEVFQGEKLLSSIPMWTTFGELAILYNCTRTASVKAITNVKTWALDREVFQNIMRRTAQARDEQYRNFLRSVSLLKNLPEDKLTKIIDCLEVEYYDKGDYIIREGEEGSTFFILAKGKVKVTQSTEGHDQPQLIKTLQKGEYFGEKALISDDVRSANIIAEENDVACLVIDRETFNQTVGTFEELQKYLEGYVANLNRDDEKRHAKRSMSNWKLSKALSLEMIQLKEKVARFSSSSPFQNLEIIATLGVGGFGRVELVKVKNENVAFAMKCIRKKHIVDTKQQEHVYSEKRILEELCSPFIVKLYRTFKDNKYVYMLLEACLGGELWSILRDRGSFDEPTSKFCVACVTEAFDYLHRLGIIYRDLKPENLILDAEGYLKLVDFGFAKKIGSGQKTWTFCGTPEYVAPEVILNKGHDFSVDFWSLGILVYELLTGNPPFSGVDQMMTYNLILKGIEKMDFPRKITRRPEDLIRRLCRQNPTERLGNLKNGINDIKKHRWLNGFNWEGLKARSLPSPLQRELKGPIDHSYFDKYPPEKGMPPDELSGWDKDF

[17] = molecular target: T6, cGMP-dependent protein kinase 2 (Homo sapiens); conditions: at 1 µM
[18] = molecular target: T7, cAMP-dependent protein kinase catalytic subunit PRKX (Homo sapiens) (UniProt P51817); conditions: at 0.1 µM
T7 sequence (whole entry): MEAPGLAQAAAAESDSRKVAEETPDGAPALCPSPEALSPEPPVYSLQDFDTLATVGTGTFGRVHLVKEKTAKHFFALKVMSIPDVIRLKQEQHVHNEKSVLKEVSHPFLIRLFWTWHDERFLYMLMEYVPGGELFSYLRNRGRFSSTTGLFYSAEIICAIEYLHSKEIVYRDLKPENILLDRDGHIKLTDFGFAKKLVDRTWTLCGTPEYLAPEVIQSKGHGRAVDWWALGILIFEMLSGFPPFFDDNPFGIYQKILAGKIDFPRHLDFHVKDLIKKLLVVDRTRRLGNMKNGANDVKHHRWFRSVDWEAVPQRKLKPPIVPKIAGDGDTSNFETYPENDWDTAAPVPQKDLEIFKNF

[19] = molecular target: T7, cAMP-dependent protein kinase catalytic subunit PRKX (Homo sapiens); conditions: at 1 µM
[20] = molecular target: Rho-associated protein kinase 1 (Homo sapiens) (UniProt Q13464); conditions: at 0.1 µM;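 also: values are mean percent inhibition of ROCK1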
Chain of Rho-associated protein kinase 1 (Homo sapiens) (Q13464 2-1354 limits assumed): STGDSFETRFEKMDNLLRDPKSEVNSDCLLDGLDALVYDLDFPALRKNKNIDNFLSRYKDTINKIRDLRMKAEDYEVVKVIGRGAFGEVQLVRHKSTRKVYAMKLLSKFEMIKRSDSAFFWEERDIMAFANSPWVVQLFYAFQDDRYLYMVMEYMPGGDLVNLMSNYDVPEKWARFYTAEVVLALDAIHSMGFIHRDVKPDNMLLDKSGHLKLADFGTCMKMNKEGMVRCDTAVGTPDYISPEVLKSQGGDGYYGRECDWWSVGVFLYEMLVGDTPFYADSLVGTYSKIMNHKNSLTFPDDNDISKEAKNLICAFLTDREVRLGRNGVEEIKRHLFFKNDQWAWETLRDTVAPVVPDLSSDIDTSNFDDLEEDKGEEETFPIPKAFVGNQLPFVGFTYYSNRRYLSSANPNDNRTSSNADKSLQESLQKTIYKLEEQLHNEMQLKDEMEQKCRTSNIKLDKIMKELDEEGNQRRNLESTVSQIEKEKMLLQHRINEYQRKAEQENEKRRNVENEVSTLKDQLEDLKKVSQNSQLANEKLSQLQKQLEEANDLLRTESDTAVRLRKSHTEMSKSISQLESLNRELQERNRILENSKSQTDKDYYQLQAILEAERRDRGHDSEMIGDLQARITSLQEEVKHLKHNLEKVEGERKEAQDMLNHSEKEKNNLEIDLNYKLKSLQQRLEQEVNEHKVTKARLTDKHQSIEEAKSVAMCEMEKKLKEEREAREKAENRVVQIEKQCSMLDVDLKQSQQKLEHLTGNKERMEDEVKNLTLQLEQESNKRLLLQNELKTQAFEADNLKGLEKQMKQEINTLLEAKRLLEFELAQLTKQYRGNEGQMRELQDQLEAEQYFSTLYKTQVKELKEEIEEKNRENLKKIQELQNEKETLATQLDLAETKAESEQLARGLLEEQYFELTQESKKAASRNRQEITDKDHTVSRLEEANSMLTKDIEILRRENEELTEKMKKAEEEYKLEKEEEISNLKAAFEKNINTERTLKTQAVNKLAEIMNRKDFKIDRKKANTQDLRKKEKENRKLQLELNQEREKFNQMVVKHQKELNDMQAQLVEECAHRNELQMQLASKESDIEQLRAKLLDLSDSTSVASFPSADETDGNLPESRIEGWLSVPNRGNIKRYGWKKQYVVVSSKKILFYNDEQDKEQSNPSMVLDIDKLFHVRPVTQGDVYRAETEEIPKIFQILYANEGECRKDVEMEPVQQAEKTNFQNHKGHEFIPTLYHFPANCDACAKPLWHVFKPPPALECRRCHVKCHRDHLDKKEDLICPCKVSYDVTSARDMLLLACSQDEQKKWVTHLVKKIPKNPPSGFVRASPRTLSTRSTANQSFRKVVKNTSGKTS

Chain of Protein kinase C beta type (Homo sapiens) (P05771 2-671 limits assumed): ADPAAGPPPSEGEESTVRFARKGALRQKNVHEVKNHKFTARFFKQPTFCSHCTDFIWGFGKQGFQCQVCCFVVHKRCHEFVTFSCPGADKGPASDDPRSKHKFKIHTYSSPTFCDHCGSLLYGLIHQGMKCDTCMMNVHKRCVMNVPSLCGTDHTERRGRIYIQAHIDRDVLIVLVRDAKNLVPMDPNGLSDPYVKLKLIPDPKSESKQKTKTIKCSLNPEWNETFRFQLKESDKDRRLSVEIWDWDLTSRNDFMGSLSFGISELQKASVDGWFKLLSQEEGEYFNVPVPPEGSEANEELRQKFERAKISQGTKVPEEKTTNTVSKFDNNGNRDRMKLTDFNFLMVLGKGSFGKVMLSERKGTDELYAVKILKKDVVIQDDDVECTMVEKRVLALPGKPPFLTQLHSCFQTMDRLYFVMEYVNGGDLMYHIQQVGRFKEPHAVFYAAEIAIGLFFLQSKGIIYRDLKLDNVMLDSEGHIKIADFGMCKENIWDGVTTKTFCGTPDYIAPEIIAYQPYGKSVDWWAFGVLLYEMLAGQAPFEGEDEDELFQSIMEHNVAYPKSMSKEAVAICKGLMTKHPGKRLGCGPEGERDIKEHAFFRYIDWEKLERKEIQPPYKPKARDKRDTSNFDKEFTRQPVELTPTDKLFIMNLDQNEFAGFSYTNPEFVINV
Chain of Protein kinase C theta type (Homo sapiens) (Q04759 whole entry, looked up): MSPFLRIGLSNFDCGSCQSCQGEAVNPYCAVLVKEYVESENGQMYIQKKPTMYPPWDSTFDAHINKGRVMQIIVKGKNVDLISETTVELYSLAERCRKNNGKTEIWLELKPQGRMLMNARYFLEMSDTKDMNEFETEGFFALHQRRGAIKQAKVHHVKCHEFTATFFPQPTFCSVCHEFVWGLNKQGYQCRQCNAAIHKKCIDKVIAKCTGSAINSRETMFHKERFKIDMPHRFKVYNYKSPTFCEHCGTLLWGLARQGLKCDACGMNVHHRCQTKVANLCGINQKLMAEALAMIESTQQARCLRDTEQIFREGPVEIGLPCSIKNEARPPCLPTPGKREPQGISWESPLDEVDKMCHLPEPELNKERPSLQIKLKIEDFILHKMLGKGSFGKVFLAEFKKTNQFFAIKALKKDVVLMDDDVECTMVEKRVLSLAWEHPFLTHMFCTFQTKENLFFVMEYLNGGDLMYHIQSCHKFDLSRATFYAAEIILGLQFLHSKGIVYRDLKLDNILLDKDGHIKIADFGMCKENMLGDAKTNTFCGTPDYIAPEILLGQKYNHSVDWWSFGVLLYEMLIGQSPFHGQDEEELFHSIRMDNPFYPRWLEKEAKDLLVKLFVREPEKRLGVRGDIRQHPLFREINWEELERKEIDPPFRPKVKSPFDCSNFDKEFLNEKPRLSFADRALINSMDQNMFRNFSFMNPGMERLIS

Row | Structure (SMILES) | inhibition [1] [%] | inhibition [2] [%] | inhibition [3] [%] | inhibition [4] [%] | inhibition [5] [%] | inhibition [6] [%] | inhibition [7] [%] | inhibition [8] [%] | inhibition [9] [%] | inhibition [10] [%] | inhibition [11] [%] | inhibition [12] [%] | inhibition [13] [%] | inhibition [14] [%] | inhibition [15] [%] | inhibition [16] [%] | inhibition [17] [%] | inhibition [18] [%] | inhibition [19] [%] | inhibition [20] [%]
1 | Cc1cc(Cl)cc2c1NC(=O)C2=NNc1ccc(S(N)(=O)=O)cc1 | 1.99 | 0.57 | 0.13 | 1.67 | 3.19 | 0.04 | 1.07 | 2.49 | 2.15 | 2.28 | 2.34 | 2.25 | 1.81 | 1.17 | 3.27 | 2.01 | 2 | 1.43 | 3.22 | 0.02
2 | CN(c1ccc(NC(=O)Nc2ccc(OC(F)(F)F)cc2)cc1)c1ccnc(Nc2cccc(S(N)(=O)=O)c2)n1 | 2.99 | 0.52 | -0.73 | 0.61 | 0.96 | -0.08 | 0.69 | 2.95 | 4.48 | 3.68 | 3.78 | 3.1 | 3.42 | -0.15 | 0.56 | 0.76 | -0.82 | 0.6 | 0 | -0.35
